# Laboratory results published in PubChem BioAssay.
# Results filed as inconclusive are left out. The source made the active and inactive calls.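 The calls were made as follows, unless noted: active = RAM network inhibition above 8.4% in each of two replicates, 3 SD over the compound average; inconclusive = above 8.4% inhibition in only one replicate; inactive = 8.4% inhibition or less in each replicate.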
# Key:
# [1] = reducers of endogenous Her2 protein level, primary screen, SKBR3 breast tumor cells, AlphaScreen, ATP viability (AID 461;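 active = Her2 level under about 52% in both replicate screens, with viability over 70% of control, limit read from the data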;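 as to Her2 level: lower value means less Her2 protein in the cells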;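 as to viability: percent of carrier control wells set as 100% viability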); settings: 18-24 h, measured here: SKBR3 viability, ATP luminescence, at 10 µM
# [2] = target: Receptor tyrosine-protein kinase erbB-2 (Homo sapiens) (UniProt P04626); experiment: as above; settings: 18-24 h, at 10 µM, stronger effect = lower value
# Receptor tyrosine-protein kinase erbB-2 (Homo sapiens), sequence (P04626 whole entry, looked up): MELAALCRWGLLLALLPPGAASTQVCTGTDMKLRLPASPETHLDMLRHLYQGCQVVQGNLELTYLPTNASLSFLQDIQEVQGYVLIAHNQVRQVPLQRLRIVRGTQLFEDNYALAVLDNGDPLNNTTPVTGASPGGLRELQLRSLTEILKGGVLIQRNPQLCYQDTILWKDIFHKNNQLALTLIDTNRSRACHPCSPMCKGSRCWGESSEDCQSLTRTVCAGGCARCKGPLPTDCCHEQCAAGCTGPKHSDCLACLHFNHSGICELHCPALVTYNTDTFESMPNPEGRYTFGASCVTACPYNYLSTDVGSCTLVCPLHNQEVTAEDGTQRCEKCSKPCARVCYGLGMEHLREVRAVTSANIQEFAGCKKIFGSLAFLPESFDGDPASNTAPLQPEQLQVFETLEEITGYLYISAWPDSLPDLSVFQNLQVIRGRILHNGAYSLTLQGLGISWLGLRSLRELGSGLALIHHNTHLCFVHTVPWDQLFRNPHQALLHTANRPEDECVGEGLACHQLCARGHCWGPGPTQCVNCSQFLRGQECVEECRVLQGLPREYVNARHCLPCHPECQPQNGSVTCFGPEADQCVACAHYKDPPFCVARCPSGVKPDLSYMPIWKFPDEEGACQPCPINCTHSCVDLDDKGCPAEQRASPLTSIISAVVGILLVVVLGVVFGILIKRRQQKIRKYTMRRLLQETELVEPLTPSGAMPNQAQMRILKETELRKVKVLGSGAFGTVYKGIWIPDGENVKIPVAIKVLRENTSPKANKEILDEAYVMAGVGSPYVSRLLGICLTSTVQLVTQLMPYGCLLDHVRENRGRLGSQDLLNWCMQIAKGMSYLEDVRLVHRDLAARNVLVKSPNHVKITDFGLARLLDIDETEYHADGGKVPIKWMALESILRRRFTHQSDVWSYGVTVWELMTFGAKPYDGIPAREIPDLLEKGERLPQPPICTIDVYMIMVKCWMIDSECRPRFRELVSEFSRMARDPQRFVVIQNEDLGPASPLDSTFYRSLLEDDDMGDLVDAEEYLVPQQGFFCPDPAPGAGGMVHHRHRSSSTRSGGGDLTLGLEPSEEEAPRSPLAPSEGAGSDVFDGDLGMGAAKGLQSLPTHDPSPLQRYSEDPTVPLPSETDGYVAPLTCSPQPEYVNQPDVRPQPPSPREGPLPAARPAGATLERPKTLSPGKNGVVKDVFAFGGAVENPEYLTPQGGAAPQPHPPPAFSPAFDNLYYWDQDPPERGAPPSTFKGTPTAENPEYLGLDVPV
# [3] = SK-BR-3 cell growth inhibitors, pilot screen, 24 h, human (AID 572;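 active = viability at or below 10% of carrier control in both of two separate runs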;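 also: compound exposure lasted between 18 and 24 h rather than exactly 24 h; 100% = carrier-treated control wells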); settings: SK-BR-3 viability, CellTiter-Glo luminescence, at 10 µM, stronger effect = lower value
# [4] = HUVEC growth inhibition – cell-based, human, primary screen (AID 575;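 active = viability at or below 30% in both replicate assays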;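 also: 100% = median of untreated cell wells with 0.1% DMSO on each plate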); settings: HUVEC proliferation, CellTiter-Glo luminescence, 72 h; at 10 µM; stronger effect = lower value
# [5] = growth inhibitors of H69AR lung tumor, primary screen, human, duplicate replicates (AID 580;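 active = viability at or under a set limit in both replicates, limit being median viability minus 3 SD, cut at about 48% in these data, passing the limit was not always enough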;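 also: 100% = mean luminescence of untreated wells and 0% = no signal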); settings: H69AR lung tumor cells viability, ATP luminescence, 72 h; at 10 µM; stronger effect = lower value
# [6] = reversal of MRP1-mediated doxorubicin resistance, pilot screen, H69AR cells, doxorubicin co-treatment (AID 601;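 active = viability loss from added drug above about 55%, and viability with drug at most 40%, in both replicates, limit read from the data, passing the limit was not always enough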); settings: CellTiter-Glo, 72 h, at 10 µM; for differential viability (reversal): stronger effect = higher value
# [7] = 384-well plate pilot, post-Golgi transport modulator project, inhibition of yeast transport mutant growth (AID 636; in the data active = inhibition above about 31%); settings: absorbance 615 nm, about 18 h, stronger effect = higher value
# [8] = growth suppression of yeast trafficking mutant, preliminary HTS, modulators of trafficking downstream of Golgi apparatus project, 1536-format plate, OD 615 nm (AID 637; in the data active = inhibition above about 30%); settings: yeast transport mutant growth, absorbance 615 nm, 18 h; stronger effect = higher value
# [9] = OD615 S. cerevisiae growth inhibition, permissive medium, pilot counter-assay, permissive growth control for S. cerevisiae lifespan shortening project (AID 705;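 active = growth inhibition above 25% in both replicates, a cutoff set 3 SD above the mean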); settings: OD615, 24 h, at 10 µM, stronger effect = higher value
# [10] = Restrictive medium S. cerevisiae growth inhibition, OD615, pilot screen of yeast lifespan reduction project, restrictive growth control (AID 706;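 active = growth inhibition above a set limit, 3 SD over mean compound inhibition, in both replicates, cut at about 43% in these data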;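 also: modified DeaD lifespan yeast strain shifted to restrictive glucose medium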); settings: OD615, 48 h, at 10 µM, stronger effect = higher value
# [11] = viability gain of MRP-1-high H69AR cells under doxorubicin, pilot screen, MRP-1 activator project, CellTiter-Glo, duplicate (AID 807;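 active = viability increase at or above a cutoff of the median across tested compounds plus 3 SD, cut at about 8.5% in these data, passing the limit was not always enough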;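 also: compound pretreatment 18-22 h then 72 h combined with doxorubicin; 0% = doxorubicin alone and 100% = vehicle without doxorubicin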); settings: H69AR viability with doxorubicin, CellTiter-Glo luminescence; at 10 µM; stronger effect = higher value
# [12] = growth suppression of beta-catenin knockout HCT116, pilot screen, human colon tumor cells (AID 823;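 active = cell viability at or below a set limit in both duplicate runs, the limit being the all-compound median minus 4 SD, cut at about 23% in these data, passing the limit was not always enough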;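 also: 0% = wells killed by 20 µM Hyamine and 100% = untreated DMSO cell wells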); settings: CellTiter-Glo, 60 h, at 10 µM, stronger effect = lower value
# [13] = growth suppression of PTEN-deleted HCT116, pilot screen, cell-based, HCT116 clonal line, CellTiter-Glo (AID 824;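 active = viability at or below 27.92% in each of two runs, the all-compound median minus 4 SD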;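 also: 0% = 20 µM Hyamine control and 100% = vehicle cell control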); settings: 60 h, at 10 µM, stronger effect = lower value
# [14] = RAM signaling pathway blockade in yeast – S. cerevisiae, Pdr1DBD-CYC8 efflux-inhibited sensitized strain, primary screen (AID 1298);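 also: 0% = DMSO untreated cells without growth and 100% = 10 µM 1-NA-PP1 full growth; higher means more yeast growth rescued from 5-FOA killing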; settings: S. cerevisiae cbk1-as DSE1-URA3 strain, 5-FOA growth OD615, 2 d; at 50 µM; stronger effect = higher value
# [15] = inhibitors of the yeast RAM network, pilot screen, dse1pr::URA3 reporter, 5-FOA selection (AID 869;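 active = inhibition over a set limit, the all-compound mean plus 3 SD, in both replicate runs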;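 also: 0% = DMSO wells with no growth and 100% = 10 µM 1-NA-PP1 with full growth; RAM network block rescues cells from 5-FOA so hits raise OD615 growth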); settings: S. cerevisiae dse1pr::URA3 5-FOA growth, OD615, 2 d; at 10 µM; stronger effect = higher value; strain carries analog-sensitive mutant Cbk1 kinase
# [16] = H69AR cells + 2 uM doxorubicin, measured here: viability with 2 uM doxorubicin, stronger effect = lower value
# [17] = H69AR cells, compound alone cytotoxicity
SMILES,viability [1] [%],Her2 level [2],viability [3],viability [4],viability [5],differential viability (reversal) ([6]; H69AR cells + 2 uM doxorubicin),"viability [6, 16] [%]","viability [6, 17] [%]",inhibition [7],inhibition [8],growth inhibition [9],growth inhibition [10],viability increase [11],viability [12],viability [13],RAM network inhibition [14],inhibition [15]
COc1ccc(N2CCN(c3oc(COc4ccccc4Cl)nc3C#N)CC2)cc1,109,105% (inactive),109% (inactive),104% (inactive),92.3% (inactive),8.78% (inactive),83.6,92.3,-6.23% (inactive),-4.75% (inactive),-2.64% (inactive),-5.2% (inactive),2.27% (inactive),65.7% (inactive),64.9% (inactive),4.12% (inactive),–
CCn1cc(C(=O)NCC2CCCO2)c(=O)c2cc(S(=O)(=O)N(C)C)ccc21 (stereo unspecified),85.5,113% (inactive),85.5% (inactive),105% (inactive),88.6% (inactive),5.47% (inactive),83.1,88.6,-0.13% (inactive),-3.83% (inactive),-1.35% (inactive),1.3% (inactive),-0.77% (inactive),101% (inactive),94.9% (inactive),1.14% (inactive),2.33% (inactive)
Cc1occc1C(=O)N1CCN(Cc2ccccc2)CC1,85.5,89% (inactive),85.5% (inactive),98.1% (inactive),89.3% (inactive),3.23% (inactive),86,89.3,0.26% (inactive),-5.5% (inactive),-0.31% (inactive),-15.5% (inactive),-1.95% (inactive),94.7% (inactive),97.6% (inactive),2.68% (inactive),–
Fc1cccc(Nc2ncnc3c2cnn3-c2ccccc2)c1,83.5,70.5% (inactive),83.5% (inactive),54.9% (inactive),37.9% (active),-31.6% (inactive),69.5,37.9,2.4% (inactive),-1.67% (inactive),-5.18% (inactive),-6.66% (inactive),-5.13% (inactive),71.5% (inactive),70.2% (inactive),0.26% (inactive),0.315% (inactive)
O=C(Nc1ccccc1)C1=C(O)CC(c2ccoc2)CC1=Nc1ccccc1 (stereo unspecified),93,91% (inactive),93% (inactive),96.8% (inactive),73% (inactive),-6.7% (inactive),79.7,73,71.4% (active),4.59% (inactive),-11.2% (inactive),-4.9% (inactive),-4.69% (inactive),69.6% (inactive),70.3% (inactive),2.05% (inactive),1.05% (inactive)
CCc1ccc(N(CC(=O)NC2CCCC2)S(=O)(=O)c2c(C)noc2C)cc1,102,110% (inactive),102% (inactive),101% (inactive),84% (inactive),3.79% (inactive),80.2,84,-4.4% (inactive),-0.83% (inactive),-3.32% (inactive),3.27% (inactive),-1.49% (inactive),92.3% (inactive),93.8% (inactive),2.82% (inactive),–
Cc1ccc(-c2cc3nc4c(c(=O)n3[nH]2)CCCC4)cc1,105,119% (inactive),105% (inactive),88.7% (inactive),91.9% (inactive),-1.42% (inactive),93.4,91.9,-0.26% (inactive),-10% (inactive),-17% (inactive),-22.5% (inactive),-0.73% (inactive),95.2% (inactive),90.4% (inactive),5.06% (inactive),2.7% (inactive)
O=C1CCCC2=C1C(c1cccc(Br)c1)n1nc(-c3ccco3)nc1N2 (stereo unspecified),95.5,73% (inactive),95.5% (inactive),80.6% (inactive),103% (inactive),2.4% (inactive),100,103,-1.73% (inactive),-2.95% (inactive),-11.7% (inactive),-0.21% (inactive),-2.06% (inactive),81.5% (inactive),76.5% (inactive),0.99% (inactive),–
CCOC(=O)N1CCC(NC(=O)c2ccc(CS(=O)(=O)c3c(Cl)cccc3Cl)o2)CC1,84.5,90% (inactive),84.5% (inactive),95.8% (inactive),104% (inactive),6.95% (inactive),96.6,104,2.31% (inactive),0.83% (inactive),-12.4% (inactive),-27.1% (inactive),-1.87% (inactive),106% (inactive),93.5% (inactive),2.82% (inactive),1.53% (inactive)
CCCSc1nnc2nc3c(nn12)c1ccccc1n3C,86,85.5% (inactive),86% (inactive),98.9% (inactive),89.3% (inactive),2.42% (inactive),86.9,89.3,-0.27% (inactive),7.21% (inactive),3.75% (inactive),2.38% (inactive),-4.48% (inactive),105% (inactive),97% (inactive),0.96% (inactive),1.27% (inactive)
